# Reference: PubChem BioAssay (NCATS)
# Results filed as inconclusive are left out. Calls of active or inactive are those of the source. The call rests on the fitted dose curve; in most records, active means well fitted cell-killing curve with a large enough effect; inconclusive means small, poorly fitted or top-dose-only effect; inactive means flat fitted curve, though single readings scatter.
# Experiment: Cellular viability qHTS for adrenocortical cancer (ACC) cell line NCI-H295R (AID 1963990); further: nearly all actives have a fitted effect of over 60% in size;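 on activity change, negative = viability loss: 0% = DMSO only wells and -100% = full killing with cytotoxic reference compound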
# Details: CellTiter-Glo ATP luminescence, 48 h; series mostly up to 46.1 µM; activity change, negative = viability loss: at the top concentration
# Method in brief: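 Compound titrations (up to 46 uM final) are applied to NCI-H295R cultures for 48 h at 37C. Viable cell number is estimated by CellTiter-Glo signal, normalised to DMSO and doxorubicin controls.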
# Potency means the concentration at half of the fitted maximal effect.
Structure (SMILES),Potency,"activity change, negative = viability loss"
Cc1cnc(Nc2ccc(F)cc2Cl)nc1-c1c[nH]c(C(=O)NC(CO)c2cccc(Cl)c2)c1 (stereo unspecified),8.91 µM (active),–
CCCOC(C(=O)OC1CCN(C)CC1)(c1ccccc1)c1ccccc1,23.1 µM (active),–
CCCCCCOc1ccccc1C(N)=O,–,-22.3% (inactive)
COc1ccc(/C=C/C(=O)c2ccc(OC)cc2OC)cc1,9.2 µM (active),–
CCN(CCCc1ccccc1)CCCc1ccccc1,–,-26.8% (inactive)
CCOC(=O)c1c(N)sc2c1CCN(Cc1ccccc1)C2,–,-22.2% (inactive)
COc1ccc2cc(CCC(C)=O)ccc2c1,–,19.2% (inactive)
C[C@H]1[C@H](C)CC[C@]2(C(=O)O)CC[C@]3(C)C(=CC[C@@H]4[C@@]5(C)C[C@@H](O)[C@H](O)[C@@](C)(CO)[C@@H]5CC[C@]43C)[C@H]12,–,-12.5% (inactive)
CN(C)CCOC(c1ccccc1)c1ccc(Br)cc1 (stereo unspecified),13 µM (active),–
Nc1ncnc2c1c(COc1cccc(Cl)c1)nn2C1CCOCC1,–,-23.2% (inactive)
O=C1NCN(c2ccccc2)C12CCN(CCCC(c1ccc(F)cc1)c1ccc(F)cc1)CC2,3.26 µM (active),–
CC(C)=CCC1C(=O)N(c2ccccc2)N(c2ccccc2)C1=O,20.6 µM (active),–
COc1ccc(-n2nc(CCC(=O)N(C)O)cc2-c2ccc(Cl)cc2)cc1,16.4 µM (active),–
CCC(=O)OCC(=O)C1(OC(=O)CC)C(C)CC2C3CCC4=CC(=O)C=CC4(C)C3(F)C(O)CC21C (stereo unspecified),4.47 µM (active),–
Nc1nccc(-c2c(-c3ccc(F)cc3)ncn2C2CCCCC2)n1,–,-27.6% (inactive)
CCOC(=O)C1=C(C)NC(C)=C(C(=O)OC)C1c1cccc([N+](=O)[O-])c1 (stereo unspecified),16.4 µM (active),–
c1ccc2occc2c1,–,-22.6% [at 92.7 µM] (inactive)
CCCSS/C(CCO)=C(\C)N(C=O)Cc1cnc(C)nc1N,9.2 µM (active),–
CC(C)=CCOc1ccc(/C=C/C(=O)c2ccc(OCC=C(C)C)cc2OCC(=O)O)cc1,9.2 µM (active),–
CCn1c(=O)c2c(nc(/C=C/c3ccc(OC)c(OC)c3)n2C)n(CC)c1=O,–,-8.7% (inactive)
C=CCN(/C=C1\C(=O)O[C@@H](COC)[C@]2(C)C1=C(O)C(=O)C1=C2[C@@H](OC(C)=O)C[C@]2(C)C(=O)CC[C@H]12)CC=C,28.2 µM (active),–
CCCCOC(=O)c1ccc(N)cc1,–,-16.9% (inactive)
COc1ccc([C@@H]2Sc3ccccc3NC(=O)[C@@H]2O)cc1,23.1 µM (active),–
CC/C(=C(/c1ccc(O)cc1)c1ccc(OCCNC)cc1)c1ccccc1,–,9.53% (inactive)
COc1ccc2c(c1)C(=O)N(CCc1ccc(S(=O)(=O)NC(=O)NC3CCCCC3)cc1)C(=O)C2(C)C,–,-19.5% (inactive)
Nc1nc2ccccc2n1Cc1ccc(F)cc1,–,-23.8% (inactive)
